Sampled rows, rich in hits. Any-hit rate of the full collection: about 4.6%.
Cav3 T inh: inhibitors of human Cav3.2 T-type calcium channel; O95180; Cav3.2-expressing cells, Fluo-4 calcium fluorescence FDSS; stronger effect = lower value; B-score at 10 µM; 4% of 100,000 active;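 active = single-dose well whose peak fluorescence ratio is a statistical outlier from its plate by either plate-standardised score or position-corrected B-score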
IL1B cytotox: toxic to HUVEC cells under IL-1B stimulation | AID 845 | cell count reduction, % at 2 µM | HUVEC cell count loss, Hoechst imaging, IL-1B stimulated | 0.41% of 94,000 active;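 active = cell count reduction more than 3 SD above the screen-wide mean, cut at about 70% in these data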;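 note: normalized per plate to untreated control cells as the no-loss baseline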
sEH act: increases human soluble epoxide hydrolase activity | activation, % at 2 µM | P34913 | 0.04% of 91,000 active | AID 717 | purified human sEH enzymatic activity, activator screen; in the data active = activation above about 37%
Target sequence (P34913 whole entry, looked up): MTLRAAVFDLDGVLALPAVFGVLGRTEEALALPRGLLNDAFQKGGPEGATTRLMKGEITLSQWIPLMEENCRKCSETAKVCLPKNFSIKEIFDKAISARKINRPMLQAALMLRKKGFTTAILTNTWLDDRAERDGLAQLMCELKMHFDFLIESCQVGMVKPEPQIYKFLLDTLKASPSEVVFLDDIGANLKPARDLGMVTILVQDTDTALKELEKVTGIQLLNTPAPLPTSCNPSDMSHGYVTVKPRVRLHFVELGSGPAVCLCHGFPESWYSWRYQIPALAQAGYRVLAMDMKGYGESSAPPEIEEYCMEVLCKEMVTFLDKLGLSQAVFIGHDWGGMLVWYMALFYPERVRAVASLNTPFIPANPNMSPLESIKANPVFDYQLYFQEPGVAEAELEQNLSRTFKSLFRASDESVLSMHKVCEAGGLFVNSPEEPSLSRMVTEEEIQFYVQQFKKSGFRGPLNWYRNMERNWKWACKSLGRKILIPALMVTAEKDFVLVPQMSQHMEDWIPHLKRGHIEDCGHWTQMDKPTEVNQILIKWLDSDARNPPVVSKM
IL1B NFkB inh: blocks IL-1B driven NFkB nuclear translocation in HUVEC cells; HUVEC IL-1B NFkB p65 nuclear translocation imaging; 0.43% of 94,000 active; inhibition, % at 2 µM;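 active = inhibition above about 30% together with a positive call from visual inspection of the well image, limit read from the data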;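 note: nuclear over cytoplasmic p65 intensity ratio measured by imaging; 0% = IL-1B stimulated DMSO wells and 100% = unstimulated DMSO wells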
sEH inhibitor: soluble epoxide hydrolase (human) inhibition | P34913 | 0.34% of 91,000 active | inhibition, % at 2 µM | recombinant human sEH enzymatic activity assay; in the data active = inhibition above about 80%
IL1B NFkB pot: enhances IL-1B driven NFkB nuclear translocation; HUVEC IL-1B NFkB p65 nuclear translocation imaging; AID 819; activation, % at 2 µM; 0.3% of 94,000 active;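 active = activation above 40%, about the mean plus 3 SD, also judged a hit on visual image review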;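 note: percent activation is computed from the nuclear over cytoplasmic p65 intensity ratio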
* marks the source's active call; other numbers are inactive results; . = no result shown.

SMILES | Cav3 T inh | IL1B cytotox | sEH act | IL1B NFkB inh | sEH inhibitor | IL1B NFkB pot
COC(=O)Cc1nnc(NC(=O)C(C)C)s1 | 0.34 | -2 | 5 | -8 | -8 | 9
Cc1ccc(C)n1-n1c(C)nc2sc3c(c2c1=O)CCCCC3 | -5.6* | -6 | . | 10 | . | -10
CCNc1oc(COc2cccc(C)c2)nc1C#N | -0.21 | -47 | 2 | 2 | 1 | -2
Cc1c(C)c2c(C)[nH]nc2oc1=O | 1.4 | 76* | -2 | 14 | 2 | -14
C=CCN1C=CC(=C/C=C(/C#N)C(=O)OCC)C=C1 | -6.4* | -16 | -10 | -6 | 9 | 6
O=[N+]([O-])c1ccccc1S(=O)(=O)NCCC1=CCCCC1 | . | -72 | -17 | 2 | 15 | -2
CC(C)(C)c1nnc2sc(SCCN3C(=O)c4ccccc4C3=O)nn2c1=O | -0.34 | -16 | 13 | 10 | -14 | -10
O=C(c1ccco1)N1CCN(c2ncnc3c2[nH]c2ccccc23)CC1 | . | 4 | 9 | 3 | -5 | -3
CNC(=S)N1CCN(c2c(F)cc3c(=O)c(C(=O)O)cn(C4CC4)c3c2OC)CC1C (centres undefined) | 4.4* | -5 | -5 | -4 | 7 | 4
C/C(=N\OCC(=O)N/N=C/c1ccccc1O)c1cccs1 | -4.3* | -4 | -8 | 0 | 6 | 0
O=C(c1ccccc1)N(Cc1ccccc1)c1ccccn1 | 0.46 | 13 | 7 | 4 | -5 | -4
NC(=O)CC(c1ccccc1)c1ccco1 (centres undefined) | 0.12 | 14 | -14 | 4 | 14 | -4
CCOC(=O)c1c(N)c(C#N)cn1-c1ccccc1 | -0.1 | -2 | 14 | -18 | -14 | 18
COC(=O)c1oc2ccc(Br)cc2c1-n1cccc1 | -0.61 | -81 | -3 | 40* | 3 | -40
CCCCn1nnc(NC(=O)c2ccco2)n1 | -2.2 | -20 | -3 | -14 | 0 | 14
Cc1ccc(C)c(NC(=S)NNC(=O)c2csc3c2CCC(C)C3)c1 (centres undefined) | -5.4* | 1 | -40 | -31 | 41 | 31
N#Cc1nc(COc2ccc(F)cc2)oc1N1CCN(Cc2ccccc2)CC1 | . | -12 | . | -18 | . | 18
O=C(NCc1ccc(F)cc1)c1cc(S(=O)(=O)N2CCOCC2)ccc1F | -5.2* | 8 | -11 | 7 | 13 | -7
OC(COCC1COc2ccccc2O1)CN1CCN(c2ccccc2F)CC1 (centres undefined) | -0.35 | -5 | 47* | -6 | -48 | 6
COc1ccc(C(=O)CSC2=C(C#N)C3(CCCCC3)C(C#N)=C(N)N2)cc1 | -0.65 | 7 | . | 3 | . | -3
Cc1ccc(NC(=O)C2CCN(C(=O)NC3CCCCC3)CC2)cc1Cl | -1.2 | -38 | -28 | 3 | 27 | -3
C=CCn1c(SCc2ccccc2C#N)nnc1-c1ccccc1O | 1.1 | -9 | . | -29 | . | 29
COCCOC(=O)c1[nH]c2c(c1C)C(=O)CC(c1ccco1)C2 (centres undefined) | -2.3 | . | . | . | . | .
Cc1ccc(C2Oc3ccccc3C3=C2C(c2cccs2)n2ncnc2N3)cc1 (centres undefined) | -4.6* | 88* | -6 | 7 | 6 | -7
Cc1nn(C(C)(C)C)c(OC(=O)c2cccs2)c1Sc1ccccc1 | -5.2* | 8 | 8 | 0 | -11 | 0
Cc1ccc(NC(=O)CN2CCC(C(=O)c3ccc(F)cc3)CC2)cc1 | -5.2* | -42 | -2 | -10 | 2 | 10
CCOC(=O)C1CCN(S(=O)(=O)c2ccc(-c3nc4ccccc4s3)s2)CC1 | 0.12 | 0 | 9 | -7 | -10 | 7
Cc1ccc(C)c(NC(=O)CC(NCCCN2CCOCC2)C(=O)O)c1 (centres undefined) | . | 7 | 1 | 2 | -4 | -2
COc1ccc(CCNC(=O)CSc2nnnn2-c2ccccc2)cc1 | -0.014 | . | . | . | . | .
O=C(Nc1cccc(Cl)c1)c1ccc2c(=O)n3c(nc2c1)CCCCC3 | -5.7* | 25 | 6 | -3 | -8 | 3
